The supplement of paper PMC11738630

Tested on: Salmonella enterica serovar Typhimurium 14028s
Assay: approximate change in surviving CFU after surface colonization relative to water-only control (log10 CFU/mL change); higher = more surviving bacteria (less inhibition of surface colonization)
Settings: not stated (Biolog proprietary concentration), surface: plastic 96-well plate, 20-24 h at 25 °C

OC[C@H]1O[C@H](O[C@H]2O[C@H](CO)[C@@H](O)[C@H](O)[C@H]2O)[C@H](O)[C@@H](O)[C@@H]1O [D-Trehalose]
approximate change in surviving CFU (log10) (Biolog plate: PM1, Biolog well: A10): 1.59

OC[C@@H](O)[C@@H](O)[C@H](O)[C@H](O)CO [D-Mannitol]
approximate change in surviving CFU (log10) (Biolog plate: PM1, Biolog well: B11): 2.19

O=C(O)CC(O)C(=O)O (racemic) [D,L-Malic Acid]
approximate change in surviving CFU (log10) (Biolog plate: PM1, Biolog well: C3): 1.05

OC[C@H]1O[C@H](O)[C@H](O)[C@@H](O)[C@@H]1O [a-D-Glucose]
approximate change in surviving CFU (log10) (Biolog plate: PM1, Biolog well: C9): 2.34

O=P(O)(O)O[C@H]1O[C@H](CO)[C@@H](O)[C@H](O)[C@H]1O [D-Glucose-1-Phosphate]
approximate change in surviving CFU (log10) (Biolog plate: PM1, Biolog well: E3): 1.4

NCC(=O)N[C@@H](CC(=O)O)C(=O)O [Glycyl-L-Aspartic Acid]
approximate change in surviving CFU (log10) (Biolog plate: PM1, Biolog well: F1): 0.929

O[C@H]1[C@H](O)[C@@H](O)[C@H](O)[C@@H](O)[C@H]1O [myo-Inositol]
approximate change in surviving CFU (log10) (Biolog plate: PM1, Biolog well: F3): 0.902

O=C(O)Cc1cccc(O)c1 [m-Hydroxy Phenyl Acetic Acid]
approximate change in surviving CFU (log10) (Biolog plate: PM1, Biolog well: H3): -1.31

O=C(O)[C@H]1OC(O)[C@H](O)[C@@H](O)[C@H]1O (stereo partly drawn) [D-Galacturonic Acid]
approximate change in surviving CFU (log10) (Biolog plate: PM1, Biolog well: H10): 1.09

OC[C@H]1O[C@H](OC[C@H]2O[C@H](O[C@H]3[C@H](O)[C@@H](O)[C@@H](O)O[C@@H]3CO)[C@H](O)[C@@H](O)[C@@H]2O[C@H]2O[C@H](CO)[C@@H](O)[C@H](O)[C@H]2O)[C@H](O)[C@@H](O)[C@@H]1O [Glycogen]
approximate change in surviving CFU (log10) (Biolog plate: PM2, Biolog well: A8): 0.944

OC1OC[C@@H](O)[C@@H](O)[C@@H]1O (stereo partly drawn) [D-Arabinose]
approximate change in surviving CFU (log10) (Biolog plate: PM2, Biolog well: B5): 0.408

OC[C@H](O)C(O)[C@@H](O)CO [L-Arabitol]
approximate change in surviving CFU (log10) (Biolog plate: PM2, Biolog well: B7): 1.12

OC[C@@H](O)[C@@H](O)CO [i-Erythritol]
approximate change in surviving CFU (log10) (Biolog plate: PM2, Biolog well: B10): 1.35

O=C[C@H](O)[C@@H](O)[C@H](O)[C@H](O)CO[C@@H]1O[C@H](CO)[C@@H](O)[C@H](O)[C@H]1O [Gentiobiose]
approximate change in surviving CFU (log10) (Biolog plate: PM2, Biolog well: C1): 1.09

CO[C@@H]1O[C@H](CO)[C@@H](O)[C@H](O)[C@H]1O [b-Methyl-D-Glucoside]
approximate change in surviving CFU (log10) (Biolog plate: PM2, Biolog well: C7): 1.33

CO[C@@H]1OC[C@@H](O)[C@H](O)[C@H]1O [b-Methyl-D-Xyloside]
approximate change in surviving CFU (log10) (Biolog plate: PM2, Biolog well: C11): -0.215

O=C(CO)[C@@H](O)[C@H](O)[C@H](O)CO[C@H]1O[C@H](CO)[C@@H](O)[C@H](O)[C@H]1O [Palatinose]
approximate change in surviving CFU (log10) (Biolog plate: PM2, Biolog well: C12): 0.751

OC[C@H]1O[C@H](OC[C@H]2O[C@H](O[C@]3(CO)O[C@H](CO)[C@@H](O)[C@@H]3O)[C@H](O)[C@@H](O)[C@@H]2O)[C@H](O)[C@@H](O)[C@H]1O [D-Raffinose]
approximate change in surviving CFU (log10) (Biolog plate: PM2, Biolog well: D1): 0.494

CCCCCCCCCC(=O)O [Capric Acid]
approximate change in surviving CFU (log10) (Biolog plate: PM2, Biolog well: E1): -0.88

C/C(=C/C(=O)O)C(=O)O [Citraconic Acid]
approximate change in surviving CFU (log10) (Biolog plate: PM2, Biolog well: E3): 0.472

CCCC(=O)C(=O)O [a-Keto-Valeric Acid]
approximate change in surviving CFU (log10) (Biolog plate: PM2, Biolog well: E10): -0.966

O=C(O)CCCCCCCCC(=O)O [Sebacic Acid]
approximate change in surviving CFU (log10) (Biolog plate: PM2, Biolog well: F8): 0.429

CC(O)C(C)O (stereo not drawn) [2,3-Butanediol]
approximate change in surviving CFU (log10) (Biolog plate: PM2, Biolog well: H10): -0.708

O=NO [Nitrite]
approximate change in surviving CFU (log10) (Biolog plate: PM3, Biolog well: A3): 0.966

NC(=O)C[C@@H](N)C(=O)O [D-Asparagine]
approximate change in surviving CFU (log10) (Biolog plate: PM3, Biolog well: C4): 0.644

N[C@H](CCC(=O)O)C(=O)O [D-Glutamic Acid]
approximate change in surviving CFU (log10) (Biolog plate: PM3, Biolog well: C6): 0.837

CCN [Ethylamine]
approximate change in surviving CFU (log10) (Biolog plate: PM3, Biolog well: D8): -1.89

NCCO [Ethanolamine]
approximate change in surviving CFU (log10) (Biolog plate: PM3, Biolog well: D9): -0.408

NCCc1c[nH]cn1 [Histamine]
approximate change in surviving CFU (log10) (Biolog plate: PM3, Biolog well: E1): -0.987

NC=O [Formamide]
approximate change in surviving CFU (log10) (Biolog plate: PM3, Biolog well: E5): -0.708

O=c1cc[nH]c(=O)[nH]1 [Uracil]
approximate change in surviving CFU (log10) (Biolog plate: PM3, Biolog well: F10): 1.14

C[C@H](N)C(=O)N[C@@H](CCC(=O)O)C(=O)O
approximate change in surviving CFU (log10) (Biolog plate: PM3, Biolog well: H3): 0.451

C[C@H](N)C(=O)NCC(=O)O
approximate change in surviving CFU (log10) (Biolog plate: PM3, Biolog well: H4): -0.322

OC[C@H]1OC(O)[C@H](O)[C@@H](O)[C@H]1O (stereo partly drawn) [D-Galactose]
approximate change in surviving CFU (log10) (Biolog plate: PM1, Biolog well: A6): 1.59

OC[C@@H](O)[C@H](O)[C@H](O)[C@@H](O)CO [Dulcitol]
approximate change in surviving CFU (log10) (Biolog plate: PM1, Biolog well: A12): 1.03

OC[C@H]1O[C@H](OC[C@H]2OC(O)[C@H](O)[C@@H](O)[C@@H]2O)[C@H](O)[C@@H](O)[C@H]1O (stereo partly drawn) [D-Melibiose]
approximate change in surviving CFU (log10) (Biolog plate: PM1, Biolog well: C11): 1.82

O=C(O)CCC(=O)C(=O)O [a-Keto-Glutaric Acid]
approximate change in surviving CFU (log10) (Biolog plate: PM1, Biolog well: D6): 1.19

OC[C@H]1O[C@@](CO)(O[C@H]2O[C@H](CO)[C@@H](O)[C@H](O)[C@H]2O)[C@@H](O)[C@@H]1O [Sucrose]
approximate change in surviving CFU (log10) (Biolog plate: PM1, Biolog well: D11): 0.987

CCCCCCCC/C=C\CCCCCCCC(=O)OCCOCC(OCCO)C1OCC(OCCO)C1OCCO (stereo not drawn) [Tween 80]
approximate change in surviving CFU (log10) (Biolog plate: PM1, Biolog well: E5): -0.58

CC[C@H](O)C(=O)O [a-Hydroxy Butyric Acid]
approximate change in surviving CFU (log10) (Biolog plate: PM1, Biolog well: E7): -2.3

CCC(=O)O [Propionic Acid]
approximate change in surviving CFU (log10) (Biolog plate: PM1, Biolog well: F7): -0.987

C[C@H](N)C(=O)NCC(=O)O [L-Alanyl-Glycine]
approximate change in surviving CFU (log10) (Biolog plate: PM1, Biolog well: G6): 0.966

CC(=O)CC(=O)O [Acetoacetic Acid]
approximate change in surviving CFU (log10) (Biolog plate: PM1, Biolog well: G7): 0.172
